Compounds with a hit are over-represented: about 3.4% of the library has one in this group of screens.
Mcl1 Bid PPI: Mcl-1/Bid interaction inhibition; Q07820; TR-FRET Mcl-1/Bid-Dy647 peptide binding, 1536-well; inhibition, % at 21.7 µM; 0.97% of 220,000 active; AID 1021;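 active = compounds that cut the binding signal by more than half at the single screening dose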;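 also: His-tagged Mcl-1 with europium anti-His antibody binding Bid BH3 peptide; 0% = Mcl-1 plus peptide wells and 100% = peptide-only wells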
Mcl1 Noxa PPI: disrupts binding of human Mcl-1 to Noxa peptide; TR-FRET Mcl-1/Noxa peptide binding, 2 h; 1.5% of 220,000 active; inhibition, % at 21.7 µM; AID 1022; Q07820;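 active = compounds that cut the protein-peptide binding signal by more than 50% relative to plate controls in a single-dose test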;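 also: His-tagged Mcl-1 with rhodamine Noxa BH3 peptide and terbium anti-His antibody; 0% = Mcl-1 plus Noxa peptide wells and 100% = peptide-only wells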
eIF4E 4G PPI: eIF4E/eIF4G interaction inhibition in translation initiation | inhibition, % at 21.7 µM | 0.37% of 220,000 active | P63073+Q04637 | TR-FRET eIF4E-eIF4GI(517-606) binding, 2 h;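 also: 0% = full FRET control wells and 100% = background wells lacking eIF4GI fragment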
Mcl-1 Bim block: human Bim-Mcl-1 interaction inhibition | Bead-based flow cytometry, Bim peptide-Mcl-1 binding | 0.1% of 190,000 active | inhibition, % at 10 µM | AID 1009 | Q07820; in the data active = inhibition above about 40%;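 also: 0% = no compound tracer wells and 100% = peptide blocker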
14-3-3 Bad PPI: disrupts binding of bovine 14-3-3 zeta to phospho-Bad peptide; P63103; TR-FRET 14-3-3zeta/Dy647-pBad peptide displacement, 1 h; inhibition, % at 21.7 µM; 0.71% of 220,000 active;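 active = inhibition above about 70%, limit read from the data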;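 also: 0% = full 14-3-3 plus peptide FRET controls and 100% = background without 14-3-3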
Target sequence (P63103 whole entry, looked up): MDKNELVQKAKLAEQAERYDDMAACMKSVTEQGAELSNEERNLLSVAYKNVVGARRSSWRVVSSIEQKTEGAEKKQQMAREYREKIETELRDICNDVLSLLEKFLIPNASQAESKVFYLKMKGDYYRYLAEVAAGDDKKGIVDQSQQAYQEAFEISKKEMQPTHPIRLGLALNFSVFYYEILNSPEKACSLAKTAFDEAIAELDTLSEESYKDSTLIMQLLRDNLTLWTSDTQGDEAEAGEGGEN
NCF1 inh: blocks human p47phox regulatory protein of NADPH oxidases; P14598; p47phox/p22phox peptide binding, fluorescence polarization, 2 h; inhibition, % at 24.7 µM; 0.53% of 220,000 active; AID 1274;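 also: 0% = p47phox with labelled peptide and 100% = labelled peptide alone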
Target sequence (P14598 whole entry, looked up): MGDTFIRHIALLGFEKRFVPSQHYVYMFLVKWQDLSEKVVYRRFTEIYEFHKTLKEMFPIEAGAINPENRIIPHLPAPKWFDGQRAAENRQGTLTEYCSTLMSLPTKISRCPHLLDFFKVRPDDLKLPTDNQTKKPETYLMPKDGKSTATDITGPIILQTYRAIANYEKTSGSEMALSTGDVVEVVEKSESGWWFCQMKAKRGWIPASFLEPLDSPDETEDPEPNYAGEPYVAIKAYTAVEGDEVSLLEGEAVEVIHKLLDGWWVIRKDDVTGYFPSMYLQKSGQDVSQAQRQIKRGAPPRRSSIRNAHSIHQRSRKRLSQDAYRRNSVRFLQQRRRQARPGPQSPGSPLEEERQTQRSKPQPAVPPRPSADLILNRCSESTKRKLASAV
* = called active by the depositor; · = no result given; [ ] = remark or other dose.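 The calls were made as follows, unless noted: active = inhibition above about 30% (limit read from the data); inactive = the rest.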

SMILES | Mcl1 Bid PPI | Mcl1 Noxa PPI | eIF4E 4G PPI | Mcl-1 Bim block | 14-3-3 Bad PPI | NCF1 inh
Cc1ccc(NNC(=O)c2ccc(Cl)cc2)nn1 | -24 | -3 | 7 | · | -4 | 0
CC1CC1C(=O)Nc1cc(S(=O)(=O)N2CCOCC2)ccc1N1CCCC1 (stereo not given) | -28 | 12 | 7 | -1 | 0 | -12
COc1ccc2c(c1)NC(c1ccc(N(C)C)cc1)c1cccn1-2 (stereo not given) | -21 | 7 | 13 | · | -8 | -60
CCOC(=O)c1c(/N=C/C2=C(O)CC(C)(C)CC2=O)sc(C)c1C | -48 | 15 | 4 | -5 | -21 | -10
COc1ccccc1C(=O)N(CCC1CCCN1C)c1nc2ccccc2s1 (stereo not given) | -16 | 6 | 3 | 1 | -6 | -2
Cc1c2c(=O)n(-c3nc4ccccc4s3)nc-2cc(O)n1Cc1ccccc1 | -99 | 73* | 32* | · | -8 | -37
COc1ccc(C(=O)c2nccc3ccccc23)cc1 | -30 | 11 | 4 | 0 | -10 | -6
Oc1ccc(N=Cc2ccc(O)c(O)c2)cc1 | -13 | 67* | 19 | 9 | 86*[fluorescence artefact?] | 18
Cc1ccccc1Oc1nc(-c2ccccn2)nc2ccccc12 | 0 | -7 | -1 | · | -1 | 11
O=C(Nc1ccc(CN2CCOCC2)cc1)c1ccc(-c2ccc(Cl)cc2Cl)o1 | -26 | 17 | 95* | -2 | -7 | -50
O=C(NC(=S)Nc1ccc2oc(-c3cccnc3)nc2c1)c1cccc(Cl)c1 | 35 | 8 | -5 | 2 | 81* | 17
CC(C)/C=C1\CC/C(=C\c2ccc(N(C)C)cc2)C1=O | -5 | 2 | 3 | -2 | -4 | -116
CC1CCCN(C(=S)Nc2ccc3nc4n(c(=O)c3c2)CCCCC4)C1 (stereo not given) | 97* | 5 | 0 | -3 | -2 | -4
Cc1ccc(S(=O)(=O)NC2CCCCC2)c(C)c1NS(C)(=O)=O | -23 | 16 | -2 | -1 | -6 | -8
O=[N+]([O-])c1cc(-c2ccc(/C=N/c3nc4ccccn4c3-c3ccco3)o2)ccc1Cl | 65* | 65* | 13 | 1 | 58 | 16
CCCCN(C)S(=O)(=O)c1ccc(C(=O)N=c2sc3cc(NC(C)=O)ccc3n2C)cc1 | 70* | 29 | 22 | -29 | 61 | 18
COc1cccc(N(CC(=O)N2CCN(C)CC2)S(=O)(=O)c2ccccc2)c1 | 60* | 4 | -1 | 1 | -4 | -11
COc1ccccc1NC(=O)c1ccc(CN2CCOCC2)cc1 | -43 | -2 | 8 | -2 | -8 | 66*
CCC1CCCCN1C(=O)COc1ccccc1NC(C)=O (stereo not given) | 21 | 34 | 6 | 2 | 21 | -2
CCc1nnc(NS(=O)(=O)c2ccc(NC(=S)NC(=O)/C=C/c3ccc([N+](=O)[O-])cc3)cc2)s1 | -16 | -6 | -10 | · | 4 | -14
CC(=O)c1ccc(NC(=O)CC2Nc3cccc4cccc(c34)NC2=O)cc1 (stereo not given) | -35 | 83* | 2 | -1 | -8 | -1
CCn1c(SCC(=O)c2ccc(O)c(O)c2)nnc1-c1ccccc1OC | -81 | 8 | 1 | 1 | -18 | 70*
CCC(=O)N1CCc2cc(S(=O)(=O)CCC(=O)Nc3ccc(OC)c(OC)c3)ccc21 | -13 | 7 | 1 | 0 | -8 | -6
O=C(Nc1cccc(Br)c1)c1ccc(OC2CSC2)cc1 | -2 | 19 | -1 | 0 | -17 | -16
O=C(O)CCCC(=O)Nc1cccc(C(=O)Nc2ccccc2C(=O)O)c1 | 82* | 29 | -1 | 0 | 65 | 3
SMILES | Mcl1 Bid PPI | Mcl1 Noxa PPI | eIF4E 4G PPI | Mcl-1 Bim block | 14-3-3 Bad PPI | NCF1 inh
CN(/C(=N\S(=O)(=O)c1ccccc1)c1ccccc1)c1ccc(O)cc1 | -6 | -14 | -2 | 0 | -11 | 5
CCOc1cc(/C=N/Nc2nc(-c3cccs3)c(NC(C)=O)s2)ccc1O | -81 | 101* | -6 | · | 2 | -18
COc1ccc2[nH]c(C(=O)Nc3ccc4c(c3)OCO4)cc2c1 | -20 | 21 | 1 | · | 2 | 6
CC1(C)[C@@H](O)CC[C@]2(C)C3C(O)C=C4[C@H]5C[C@@](C)(C(=O)O)CC[C@]5(C)CC[C@]4(C)[C@]3(C)CC[C@@H]12 (stereo not given in full) | -34 | 2 | 1 | · | 0 | 6
COc1cccc(NS(=O)(=O)c2ccc3[nH]cc(C(=O)N(C)Cc4ccco4)c(=O)c3c2)c1 | 58* | 10 | -8 | 0 | 44 | -13
CCC(Sc1nc2ccccc2c2nc3ccccc3n12)C(=O)NCc1ccco1 (stereo not given) | -16 | 5 | 8 | -1 | 78* | 23
COc1ccc2nc(COC(=O)c3ccco3)c(C(C)=O)[n+]([O-])c2c1 | -22 | 5 | -3 | 3 | 86*[fluorescence artefact?] | 8
Cc1cccc(OCc2nc(C#N)c(NCc3ccc4c(c3)OCO4)o2)c1 | 83* | 8 | -11 | 0 | -11 | -26
CCOC(=O)C1CCN(C(=O)c2cccnc2Oc2ccccc2)CC1 | 4 | 3 | -7 | · | 1 | 12
CCCC(=O)Nc1ccc2oc(-c3cccnc3)nc2c1 | 86* | -2 | 5 | -2 | 1 | -28
CCN(CC)c1ccc(NC(=O)COC(=O)CCC(=O)c2ccc(F)cc2)cc1 | -68 | 70* | 3 | -5 | -3 | 6
Cc1ccc2oc(=O)c3cnn(CC(=O)NC4CCC(C)CC4)c3c2c1 (stereo not given) | 34 | 9 | -2 | -2 | 10 | -14
Clc1cccc(Cl)c1CON/C=N/c1ncnc2sccc12 | 87* | 2 | -9 | -3 | 7 | -11
NCCc1nnc(SCC(=O)c2ccc(Cl)cc2)o1 | -7 | -4 | 2 | · | 1 | -3
Cn1c2ccccc2c2cc(C(=O)NNC(=O)CCl)sc21 | -38 | 60* | 2 | 0 | -6 | -9
NC(=O)C1CCN(C(=O)c2cccc(S(=O)(=O)N3CCc4ccccc4C3)c2)CC1 | -37 | 2 | 5 | 0 | -6 | -6
CC(=O)Nc1sc(N/N=C\c2ccco2)nc1-c1cccs1 | -74 | 74* | -3 | -5 | -1 | -38
O=c1oc2ccccc2c(Nc2ccccc2O)c1[N+](=O)[O-] | -20 | 14 | -4 | -2 | -12 | 1
COc1ccc(CCNC(=O)c2cc(-c3ccccn3)nc3c(Cl)cccc23)cc1OC | -25 | 8 | 3 | 88* | -10 | -20
O=[N+]([O-])c1ccc(N/N=C/c2cn(Cc3ccc(F)cc3)c3ccccc23)nc1 | 94* | 57* | 3 | -3 | 38 | 9
CC(C)c1ccc(NS(=O)(=O)c2ccc3[nH]cc(C(=O)N4CCC(C(N)=O)CC4)c(=O)c3c2)cc1 | 59* | 6 | 8 | -3 | 96*[fluorescence artefact?] | -7
C[N+]1(CCC(=O)c2ccccc2)CCCCC1 | 56* | -12 | -1 | -3 | 0 | -7
CCOC(=O)c1c(C=O)c2sc(C)cc2n1C | -11 | 10 | -2 | -3 | 0 | -4

Screening results deposited in PubChem BioAssay by several laboratories.
